According to paper PMC7862700, “An all-to-all approach to the identification of sequence-specific readers for epigenetic DNA modifications on cytosine”:

Legend:
Assay in all cases: DAPPL (digital affinity profiling via proximity ligation, sequencing); 10 mM Tris-HCl pH 7.5, 50 mM NaCl, 1 mM DTT, 4% glycerol, room temperature, 30 min; GST-TFs on glutathione beads, 16-mer random dsDNA library, 0.1% formaldehyde crosslink after washing; high values mean tight binding
Conditions in all cases: protein: recombinant; tags: N-terminal GST; dsDNA, one strand shown
FLI1 = biological target: T1, FLI1 (Homo sapiens, UniProt Q01543 1-452)
T1 sequence: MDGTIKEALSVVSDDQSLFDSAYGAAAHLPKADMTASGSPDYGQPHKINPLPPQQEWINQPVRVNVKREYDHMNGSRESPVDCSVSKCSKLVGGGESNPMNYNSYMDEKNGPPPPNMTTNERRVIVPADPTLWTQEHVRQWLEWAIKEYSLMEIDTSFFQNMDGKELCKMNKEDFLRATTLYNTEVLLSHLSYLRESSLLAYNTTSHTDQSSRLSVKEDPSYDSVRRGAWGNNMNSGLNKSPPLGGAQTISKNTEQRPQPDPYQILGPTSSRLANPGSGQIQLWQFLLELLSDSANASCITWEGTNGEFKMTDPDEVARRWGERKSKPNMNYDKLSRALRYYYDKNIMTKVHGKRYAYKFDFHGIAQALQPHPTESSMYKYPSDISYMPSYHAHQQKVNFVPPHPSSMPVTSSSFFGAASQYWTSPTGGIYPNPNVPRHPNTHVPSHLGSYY
Procedure, shortened: (§1)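 Human transcription factors were made in yeast as GST fusions, captured on glutathione beads and barcoded with DNA. With a tag-only sample included, the pool was incubated with 200 nmole of a random double-stranded 16-mer DNA library in Tris/NaCl/DTT/glycerol buffer at room temperature for 30 min, then crosslinked with 0.1% formaldehyde after washing, ligated by proximity, amplified and sequenced. For binding signal, each hexamer's read frequency for a factor is divided by its frequency for the tag-only sample.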

ELK1 = biological target: T2, ELK1 (Homo sapiens, UniProt P19419 1-428)
T2 sequence: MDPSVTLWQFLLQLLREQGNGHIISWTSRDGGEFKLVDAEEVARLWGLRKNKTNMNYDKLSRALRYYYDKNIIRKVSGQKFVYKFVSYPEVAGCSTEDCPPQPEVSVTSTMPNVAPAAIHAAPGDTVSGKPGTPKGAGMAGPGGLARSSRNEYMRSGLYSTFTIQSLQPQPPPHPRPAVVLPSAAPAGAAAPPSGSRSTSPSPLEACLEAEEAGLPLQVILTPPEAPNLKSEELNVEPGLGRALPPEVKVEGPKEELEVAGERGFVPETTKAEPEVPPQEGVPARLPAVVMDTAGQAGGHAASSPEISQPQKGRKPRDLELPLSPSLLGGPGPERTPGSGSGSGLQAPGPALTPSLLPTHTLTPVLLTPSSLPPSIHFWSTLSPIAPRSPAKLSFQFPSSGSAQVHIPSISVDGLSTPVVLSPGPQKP
Procedure, shortened: as §1

ELF1 = ELF1 (Homo sapiens, UniProt P32519 1-619)
Procedure, shortened: as §1

EHF = biological target: T3, EHF (Homo sapiens, UniProt Q9NZC4 1-300)
T3 sequence: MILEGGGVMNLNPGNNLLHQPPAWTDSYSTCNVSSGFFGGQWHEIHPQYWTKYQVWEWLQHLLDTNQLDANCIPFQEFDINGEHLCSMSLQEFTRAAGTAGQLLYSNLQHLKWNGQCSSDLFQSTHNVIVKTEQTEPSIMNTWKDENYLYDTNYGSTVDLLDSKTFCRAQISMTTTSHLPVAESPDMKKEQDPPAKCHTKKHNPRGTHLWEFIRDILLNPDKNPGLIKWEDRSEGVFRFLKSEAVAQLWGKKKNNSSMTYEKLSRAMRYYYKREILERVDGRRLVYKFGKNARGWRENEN
Procedure, shortened: as §1

ELK4 = biological target: T4, ELK4 (Homo sapiens, UniProt P28324-2 1-405)
T4 sequence: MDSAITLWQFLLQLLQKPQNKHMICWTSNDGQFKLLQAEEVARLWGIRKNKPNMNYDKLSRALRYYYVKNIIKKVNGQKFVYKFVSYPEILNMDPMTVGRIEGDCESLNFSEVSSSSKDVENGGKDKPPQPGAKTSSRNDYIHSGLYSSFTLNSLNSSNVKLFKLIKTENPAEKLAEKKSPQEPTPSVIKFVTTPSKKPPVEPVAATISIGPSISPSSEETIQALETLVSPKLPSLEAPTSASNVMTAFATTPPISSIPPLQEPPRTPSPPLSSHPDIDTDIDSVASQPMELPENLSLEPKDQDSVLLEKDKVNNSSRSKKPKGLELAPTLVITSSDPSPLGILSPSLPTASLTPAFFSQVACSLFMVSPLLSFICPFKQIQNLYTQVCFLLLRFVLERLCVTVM
Procedure, shortened: as §1

ETV2 = biological target: T5, ETV2 (Homo sapiens, UniProt O00321 1-342)
T5 sequence: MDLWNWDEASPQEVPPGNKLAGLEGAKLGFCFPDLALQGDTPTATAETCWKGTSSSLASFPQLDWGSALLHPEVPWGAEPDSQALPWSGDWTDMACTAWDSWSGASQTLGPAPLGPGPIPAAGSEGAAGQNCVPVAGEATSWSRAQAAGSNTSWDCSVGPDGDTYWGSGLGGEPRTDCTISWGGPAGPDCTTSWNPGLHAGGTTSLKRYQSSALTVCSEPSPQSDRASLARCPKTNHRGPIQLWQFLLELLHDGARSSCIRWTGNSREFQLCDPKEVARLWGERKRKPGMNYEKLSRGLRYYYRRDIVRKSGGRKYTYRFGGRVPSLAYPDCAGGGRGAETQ
Procedure, shortened: as §1

ELF3 = biological target: T6, ELF3 (Homo sapiens, UniProt P78545 1-371)
T6 sequence: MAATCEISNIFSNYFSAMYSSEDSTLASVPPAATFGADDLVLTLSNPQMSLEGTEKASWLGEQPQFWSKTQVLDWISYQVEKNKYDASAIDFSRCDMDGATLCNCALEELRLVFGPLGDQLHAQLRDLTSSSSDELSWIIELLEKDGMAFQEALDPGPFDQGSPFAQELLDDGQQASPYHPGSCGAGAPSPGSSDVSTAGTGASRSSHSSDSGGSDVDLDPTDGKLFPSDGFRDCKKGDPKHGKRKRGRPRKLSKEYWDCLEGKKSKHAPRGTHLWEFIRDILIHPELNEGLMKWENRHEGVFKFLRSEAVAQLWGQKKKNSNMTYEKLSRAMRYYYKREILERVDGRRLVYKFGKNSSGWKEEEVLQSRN
Procedure, shortened: as §1

ETV7 = biological target: T7, ETV7 (Homo sapiens, UniProt Q9Y603 1-341)
T7 sequence: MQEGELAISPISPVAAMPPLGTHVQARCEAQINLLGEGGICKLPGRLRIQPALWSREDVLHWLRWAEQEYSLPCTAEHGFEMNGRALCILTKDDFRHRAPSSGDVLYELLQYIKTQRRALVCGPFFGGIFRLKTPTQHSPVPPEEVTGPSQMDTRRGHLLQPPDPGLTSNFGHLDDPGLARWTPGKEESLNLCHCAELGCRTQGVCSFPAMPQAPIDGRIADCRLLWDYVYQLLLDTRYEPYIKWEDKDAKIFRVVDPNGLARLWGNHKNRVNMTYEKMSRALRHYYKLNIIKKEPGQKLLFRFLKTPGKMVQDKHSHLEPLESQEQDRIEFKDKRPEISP
Procedure, shortened: as §1

ERG = biological target: T8, ERG (Homo sapiens, UniProt P11308 1-479)
T8 sequence: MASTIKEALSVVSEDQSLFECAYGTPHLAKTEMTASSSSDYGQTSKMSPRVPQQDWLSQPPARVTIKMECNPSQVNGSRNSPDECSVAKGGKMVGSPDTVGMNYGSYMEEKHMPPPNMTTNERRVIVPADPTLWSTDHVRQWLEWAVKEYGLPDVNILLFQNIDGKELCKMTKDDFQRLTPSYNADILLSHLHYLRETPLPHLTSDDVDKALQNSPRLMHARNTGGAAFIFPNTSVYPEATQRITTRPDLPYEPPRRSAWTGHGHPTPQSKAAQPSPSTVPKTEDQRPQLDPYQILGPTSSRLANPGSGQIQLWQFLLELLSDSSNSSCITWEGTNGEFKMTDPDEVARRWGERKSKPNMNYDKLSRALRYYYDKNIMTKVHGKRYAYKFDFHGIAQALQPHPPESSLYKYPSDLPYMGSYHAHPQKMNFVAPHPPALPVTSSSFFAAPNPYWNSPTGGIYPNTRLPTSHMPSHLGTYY
Procedure, shortened: as §1

ELK3 = biological target: T9, ELK3 (Homo sapiens, UniProt P41970 1-407)
T9 sequence: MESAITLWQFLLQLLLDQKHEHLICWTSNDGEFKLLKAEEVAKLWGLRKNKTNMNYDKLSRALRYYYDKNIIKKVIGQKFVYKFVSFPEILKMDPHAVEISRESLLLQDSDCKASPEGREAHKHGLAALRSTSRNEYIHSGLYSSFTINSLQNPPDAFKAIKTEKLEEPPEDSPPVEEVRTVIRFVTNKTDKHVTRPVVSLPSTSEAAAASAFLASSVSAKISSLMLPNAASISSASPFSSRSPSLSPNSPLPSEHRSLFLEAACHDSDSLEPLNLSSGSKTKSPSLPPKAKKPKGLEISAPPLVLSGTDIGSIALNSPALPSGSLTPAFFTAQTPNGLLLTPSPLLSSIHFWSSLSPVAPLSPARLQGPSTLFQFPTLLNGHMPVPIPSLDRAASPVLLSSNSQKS
Procedure, shortened: as §1

SPIC = biological target: T10, SPIC (Homo sapiens, UniProt Q8N5J4 1-248)
T10 sequence: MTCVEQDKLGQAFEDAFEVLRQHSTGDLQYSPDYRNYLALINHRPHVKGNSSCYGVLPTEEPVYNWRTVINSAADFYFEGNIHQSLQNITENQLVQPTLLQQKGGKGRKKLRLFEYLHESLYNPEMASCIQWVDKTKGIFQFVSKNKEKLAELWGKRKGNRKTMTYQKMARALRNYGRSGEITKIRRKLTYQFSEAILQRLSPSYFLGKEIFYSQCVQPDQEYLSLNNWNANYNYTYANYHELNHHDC
Procedure, shortened: as §1

ELF4 = ELF4 (Homo sapiens, UniProt Q99607 1-663)
Procedure, shortened: as §1

ETV3L = biological target: T11, ETV3L (Homo sapiens, UniProt Q6ZN32 1-361)
T11 sequence: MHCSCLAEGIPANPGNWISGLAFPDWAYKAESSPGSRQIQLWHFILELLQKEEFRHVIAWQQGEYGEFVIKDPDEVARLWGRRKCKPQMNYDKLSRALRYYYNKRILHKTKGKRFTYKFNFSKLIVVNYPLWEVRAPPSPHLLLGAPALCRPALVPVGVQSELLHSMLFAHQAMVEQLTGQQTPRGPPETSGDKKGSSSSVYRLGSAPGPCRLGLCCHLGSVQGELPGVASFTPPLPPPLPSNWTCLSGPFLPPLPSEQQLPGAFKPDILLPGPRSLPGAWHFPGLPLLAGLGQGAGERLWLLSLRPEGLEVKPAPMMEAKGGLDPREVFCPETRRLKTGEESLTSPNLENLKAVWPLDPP
Procedure, shortened: as §1

ETV3 = biological target: T12, ETV3 (Homo sapiens, UniProt P41162-2 1-143)
T12 sequence: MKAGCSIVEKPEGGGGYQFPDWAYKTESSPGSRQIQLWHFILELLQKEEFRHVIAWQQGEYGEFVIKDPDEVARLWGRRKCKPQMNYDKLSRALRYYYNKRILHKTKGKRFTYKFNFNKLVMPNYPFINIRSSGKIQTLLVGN
Procedure, shortened: as §1

ETV6 = ETV6 (Homo sapiens, UniProt P41212 1-452)
Procedure, shortened: as §1

ELF1, sequence (P32519 whole entry): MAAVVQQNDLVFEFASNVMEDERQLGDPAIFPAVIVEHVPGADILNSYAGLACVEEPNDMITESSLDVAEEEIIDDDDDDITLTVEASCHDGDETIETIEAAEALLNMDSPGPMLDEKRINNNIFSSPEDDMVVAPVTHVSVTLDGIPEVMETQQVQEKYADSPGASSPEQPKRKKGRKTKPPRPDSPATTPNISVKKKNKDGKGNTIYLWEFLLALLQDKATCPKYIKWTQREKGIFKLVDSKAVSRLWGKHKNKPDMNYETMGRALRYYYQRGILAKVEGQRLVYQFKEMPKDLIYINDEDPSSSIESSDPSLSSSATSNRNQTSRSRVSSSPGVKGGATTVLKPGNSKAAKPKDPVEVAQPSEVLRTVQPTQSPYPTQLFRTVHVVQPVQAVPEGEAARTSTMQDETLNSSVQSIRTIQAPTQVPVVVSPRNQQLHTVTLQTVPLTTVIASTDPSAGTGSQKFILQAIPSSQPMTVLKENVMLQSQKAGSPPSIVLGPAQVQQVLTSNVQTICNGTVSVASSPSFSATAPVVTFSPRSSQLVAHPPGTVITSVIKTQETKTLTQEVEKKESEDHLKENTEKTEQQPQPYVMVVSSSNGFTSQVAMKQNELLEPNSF
ETV6, sequence (P41212 whole entry): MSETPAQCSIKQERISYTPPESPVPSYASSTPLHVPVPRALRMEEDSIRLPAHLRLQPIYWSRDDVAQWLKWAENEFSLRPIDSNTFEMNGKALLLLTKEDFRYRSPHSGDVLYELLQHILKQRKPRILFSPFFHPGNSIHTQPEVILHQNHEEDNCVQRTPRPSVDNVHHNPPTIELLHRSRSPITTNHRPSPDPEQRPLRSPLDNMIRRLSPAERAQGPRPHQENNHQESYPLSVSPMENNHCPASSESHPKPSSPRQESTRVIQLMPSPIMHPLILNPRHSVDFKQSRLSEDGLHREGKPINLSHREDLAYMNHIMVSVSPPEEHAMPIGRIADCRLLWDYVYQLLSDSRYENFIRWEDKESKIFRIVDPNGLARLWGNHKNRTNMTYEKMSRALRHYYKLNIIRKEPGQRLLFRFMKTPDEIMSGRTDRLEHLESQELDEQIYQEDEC
ELF4, sequence (Q99607 whole entry): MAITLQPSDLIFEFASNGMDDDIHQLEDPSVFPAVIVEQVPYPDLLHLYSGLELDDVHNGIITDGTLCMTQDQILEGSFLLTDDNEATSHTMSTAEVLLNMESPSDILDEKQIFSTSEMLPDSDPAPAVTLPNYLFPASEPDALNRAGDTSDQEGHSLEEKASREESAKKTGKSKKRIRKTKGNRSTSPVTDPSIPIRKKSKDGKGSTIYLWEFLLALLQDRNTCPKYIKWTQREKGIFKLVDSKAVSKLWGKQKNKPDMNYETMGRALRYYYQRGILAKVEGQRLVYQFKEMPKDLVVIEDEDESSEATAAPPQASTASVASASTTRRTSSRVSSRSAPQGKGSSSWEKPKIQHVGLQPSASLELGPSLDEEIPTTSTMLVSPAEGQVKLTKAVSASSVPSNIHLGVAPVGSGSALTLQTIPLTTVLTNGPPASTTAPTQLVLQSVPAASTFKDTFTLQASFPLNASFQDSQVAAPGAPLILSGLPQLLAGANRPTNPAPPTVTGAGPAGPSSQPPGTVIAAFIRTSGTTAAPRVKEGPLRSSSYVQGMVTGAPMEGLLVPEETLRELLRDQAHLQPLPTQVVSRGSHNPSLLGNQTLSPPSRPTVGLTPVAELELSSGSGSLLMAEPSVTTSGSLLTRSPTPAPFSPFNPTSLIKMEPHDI

Sequence | binding signal (FLI1) | binding signal (ELK1) | binding signal (ELF1) | binding signal (EHF) | binding signal (ELK4) | binding signal (ETV2) | binding signal (ELF3) | binding signal (ETV7) | binding signal (ERG) | binding signal (ELK3) | binding signal (SPIC) | binding signal (ELF4) | binding signal (ETV3L) | binding signal (ETV3) | binding signal (ETV6)
GCCGTC | 1.04 fold enrichment (6-mer frequency, TF over GST control) | 1.03 fold enrichment (6-mer frequency, TF over GST control) | 1.02 fold enrichment (6-mer frequency, TF over GST control) | 1.1 fold enrichment (6-mer frequency, TF over GST control) | 1.1 fold enrichment (6-mer frequency, TF over GST control) | 1.03 fold enrichment (6-mer frequency, TF over GST control) | 1.17 fold enrichment (6-mer frequency, TF over GST control) | 1.03 fold enrichment (6-mer frequency, TF over GST control) | – | – | – | – | – | – | –
CATGGC | 1.1 fold enrichment (6-mer frequency, TF over GST control) | 1.02 fold enrichment (6-mer frequency, TF over GST control) | 1.02 fold enrichment (6-mer frequency, TF over GST control) | 1.02 fold enrichment (6-mer frequency, TF over GST control) | – | 1.04 fold enrichment (6-mer frequency, TF over GST control) | – | 1.07 fold enrichment (6-mer frequency, TF over GST control) | 1.05 fold enrichment (6-mer frequency, TF over GST control) | 1.04 fold enrichment (6-mer frequency, TF over GST control) | 1.05 fold enrichment (6-mer frequency, TF over GST control) | 1.02 fold enrichment (6-mer frequency, TF over GST control) | 1.02 fold enrichment (6-mer frequency, TF over GST control) | 1.05 fold enrichment (6-mer frequency, TF over GST control) | 1 fold enrichment (6-mer frequency, TF over GST control)
